Source: PubChem
This is a sample that favours compounds with a hit; in the whole collection about 2% have one here.
PKA-R1A activ: activators of PKA-R1A complex | activation, % at 11.4 µM | PKA-R1A dissociation, Cy5-IP20 fluorescence polarization; scaled: DMSO 0%, 113 µM cGMP 100% | 340,000 compounds, 0.083% hits;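 active = percent activation above the mean of all tested compounds plus 3 SD, cut at about 19% in these data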;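 note: higher means more PKAc released from R1A so a rise in polarization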
MsrA inh: bovine MsrA inhibition | inhibition, % at 15.5 µM | purified bovine MsrA, absorbance read-out | 360,000 compounds, 0.75% hits;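 note: 0% = vehicle wells with enzyme and 100% = reference inhibitor wells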
PKA-R2B activ: activators of human PKA-R2B complex; activation, % at 11.4 µM; AID 504700; PKA-R2B holoenzyme dissociation, Cy5-IP20 fluorescence polarization; R2B truncated from residue 108, S112A mutant; 0% DMSO only, 100% 113 µM cGMP; P22694+P31323; 340,000 compounds, 0.079% hits;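 active = activation above a cutoff set at the mean over all compounds plus 3 SD, cut at about 18% in these data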;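 note: higher means more holoenzyme dissociation and a rise in polarization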
Target sequence (P31323 whole entry, looked up, other chains not shown, the tested form may be a part): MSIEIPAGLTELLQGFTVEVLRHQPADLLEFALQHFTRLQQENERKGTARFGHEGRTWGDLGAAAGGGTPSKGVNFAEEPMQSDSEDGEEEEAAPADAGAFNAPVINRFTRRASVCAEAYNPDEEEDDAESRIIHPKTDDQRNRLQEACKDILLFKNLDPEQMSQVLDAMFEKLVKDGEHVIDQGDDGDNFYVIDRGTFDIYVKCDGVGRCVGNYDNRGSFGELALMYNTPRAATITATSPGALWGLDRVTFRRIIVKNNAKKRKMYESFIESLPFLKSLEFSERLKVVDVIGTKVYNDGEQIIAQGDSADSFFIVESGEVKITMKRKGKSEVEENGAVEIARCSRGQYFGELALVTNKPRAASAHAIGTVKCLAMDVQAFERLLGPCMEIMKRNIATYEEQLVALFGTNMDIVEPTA
MsrA act: bovine methionine sulfoxide reductase A activation; purified bovine MsrA, absorbance read-out; activation, % at 10.6 µM; 360,000 compounds, 0.3% hits; AID 602163; in the data active = activation above about 7.5%;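 note: 0% = vehicle and 100% = reference activator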
Mot1-301 SUMO: SUMOylation pathway inhibition by Mot1-301 growth rescue. growth rescue, % at 18.8 µM. S. cerevisiae Mot1-301 growth rescue, ATP luminescence, 38.5C; percent above DMSO median, 100 means doubled. 320,000 compounds, 1% hits. AID 2716;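 active = every valid replicate shows activation above 250% relative to neutral control wells; inactive = the rest, any valid replicate at or below 250%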;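 note: OY570 slx delta 5 strain wells were the positive control but not used for scaling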
MsrA inh confirm: bovine MsrA inhibition, confirmed; shares compounds with MsrA inh; AID 651822; purified bovine MsrA, absorbance read-out; 2,300 compounds, 41% hits; inhibition, % at 15.5 µM;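 note: coupled to thioredoxin reductase with NADPH and selenocystamine and DMSO as substrate; 0% = vehicle only and 100% = full effect of reference inhibitor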
Starred values were filed as active, the others as inactive; . = not tested or not shown. Cut-off read from the data, not from the text of the source, unless noted: active = inhibition above about 4.5%; inactive = the rest.

SMILES	PKA-R1A activ	MsrA inh	PKA-R2B activ	MsrA act	Mot1-301 SUMO	MsrA inh confirm
O=C(O)CC/C(=N\Nc1ccccc1[N+](=O)[O-])c1cccs1	-1	.	1	-3	16	.
Cc1ccc(C(=O)C2=C(O)C(=O)N(CCCN3CCOCC3)C23C(=O)N(C)c2ccccc23)o1 (stereo not given)	-17	10*	7	-1	-8	6.2*
CC1CCc2cc(F)ccc2N1C(=O)c1cccs1 (stereo not given)	-10	0	-6	-3	-12	.
COc1ccc(/C=C/C(=O)Nc2ccc3c(c2)CCC3)cc1OC	-9	2	2	-7	16	.
COC(=O)C1=C(C)N(C)C(=NCC2CC2)NC1c1cccc(F)c1 (stereo not given)	.	0	.	.	.	.
O=C(NCc1ccccc1)[C@@H]1CCCN1C(=O)[C@H]1CCCN1C(=O)c1ccc(Cl)c(Cl)c1	.	0	.	.	.	.
CC1=CC(=C(C#N)C#N)C=C(C)N1CCN1CCN(C(=O)Nc2cccc(Cl)c2)CC1	4	5.0*	-4	-3	-13	4.6*
C(=C\c1ccccc1)/C=N/Nc1nc(N2CCOCC2)nc(N2CCOCC2)n1	1	7.5*	1	-3	28	6.8*
CN1CCN(c2nc(C#N)cc(-c3ccccc3)n2)CC1	11	5.0*	7	-5	19	1
Cn1nc(C(C)(C)C)cc1C(=O)NCC1CCN(C(=O)C(=O)c2cc3ccccc3o2)CC1	.	1	.	.	.	.
COc1cc2cc(C(=O)N/N=C/c3ccc(F)cc3)[nH]c2cc1OC	4	4.8*	-11	-4	8	6.0*
Fc1ccc(-c2n[nH]c(=S)n2/N=C/c2c[nH]c3ccccc23)cc1	1	5.3*	-1	1	12	1
C#Cc1cccc(Nc2nc(NCc3ccccc3OC)nc3ccsc23)c1	.	18*	.	-2	.	11*
COCCNC(=S)N1C[C@H]2CON(C)[C@H]2C[C@H]1c1ccccc1Br	.	0	.	.	.	.
O=C(N/N=C/C(Cl)=C/c1ccc([N+](=O)[O-])cc1)C(=O)Nc1cccc(C(=O)O)c1	-3	9.2*	9	-5	46	5.3*
CC(C)NC(=O)N[C@H]1C=C[C@H](CC(=O)NCc2ccc(Oc3ccccc3)cc2)O[C@@H]1CO	.	1	.	.	.	.
COc1ccc(-c2nc(=S)c3c(n2CCN2CCOCC2)CC(C)(C)OC3)cc1	0	4.9*	-4	-12	-5	4
CC(/C=N/NC(=O)c1nnn(-c2nonc2N)c1C(C)C)=C\c1ccco1	-14	4.9*	-5	-10	-13	5.8*
COc1cc2c(cc1OC)-c1cc(Nc3ccccc3Br)nc(=O)n1CC2	-3	7.5*	-6	-4	3	5
O=C(N/N=C/c1c(F)cccc1Cl)C1CC1	-5	1	3	-3	18	.
CN(C)c1nc(=S)nc(NCc2ccccc2)[nH]1	-7	2	-6	5	.	.
CC(C)NC(=O)OC[C@@H]1CSCCS(=O)(=O)N1	.	-1	.	.	.	.
O=C(N/N=C/c1c[nH]c2ccccc12)c1[nH]c2ccc(Br)cc2c1-c1ccccc1	-5	5.1*	-3	-8	.	4
N#C/C(=C/c1cccs1)c1ccccn1	-4	5.1*	5	-5	7	5.4*
CCCN(CCC)C1=CC(=[N+]2CCCC2)CC(C)(C)C1	-3	5.1*	-6	-9	12	4
SMILES	PKA-R1A activ	MsrA inh	PKA-R2B activ	MsrA act	Mot1-301 SUMO	MsrA inh confirm
COC(=O)COc1ccc2oc(=O)cc(-c3cc4cccc(OC)c4o3)c2c1	-10	7.4*	-8	-5	12	15*
COc1ccccc1CNc1nc(NCc2cccc(OC)c2OC)c2sccc2n1	.	-1	.	-1	.	.
Cc1c(N=Nc2ccc(O)cc2)c(=O)n(-c2ccccc2)n1C	-4	5.2*	-17	-7	-10	4
NS(=O)(=O)c1ccc(Nc2ccccc2)c([N+](=O)[O-])c1	-3	4.9*	-3	-11	0	3
COc1ccc(/C=C(\CC(=O)O)c2nc3ccccc3o2)cc1	-3	5.9*	-3	-5	-3	4
CCC(=O)OCC(=O)Nc1ncc(C(F)(F)F)cc1Cl	5	0	-8	-2	-1	.
Cc1cc(=O)[nH]c(N/N=C/c2ccc(N(C)C)cc2)n1	-10	7.6*	7	-5	65	6.2*
CCOC(=O)c1sc(/N=C/c2ccc(O)cc2O)cc1C	0	5.3*	-6	-11	-3	2
Cc1ccc(-n2cc[nH]c2=S)cc1C	0	-1	-10	-5	-1	.
C/C(=N/NC(=O)c1ccncc1)c1ccccc1	-3	1	0	-1	77	.
O=C1N(Cc2ccccc2)c2ccc(Br)cc2[C@]12C[C@H](O)CO2	.	1	.	.	.	.
CCN(CC)C(=O)C1=C(C)N(Cc2ccccc2)C(=O)C(CC(=O)NCCc2ccccn2)C1 (stereo not given)	-10	-1	-7	-2	.	.
C[C@H](CO)N1C[C@H](C)[C@H](CN(C)C(=O)Nc2ccc(F)cc2)Oc2ncc(Br)cc2C1=O	.	0	.	.	.	.
C[C@]12Cc3ccccc3C1CC1=N[C@@H](C3CCCCC3)O[C@@]13C[C@@H]2C(=O)N3C1CCN(Cc2ccccc2)CC1 (stereo not given in full)	.	-1	.	.	.	.
COCc1cc(C)n(CC(=O)N/N=C/c2ccc(-c3ccc(Cl)c(C(=O)O)c3)o2)c(=O)c1C#N	-2	9.1*	-3	-6	-16	9.7*
C[C@H]1COc2cc(N3CCCC3)ccc2S(=O)(=O)N1	.	0	.	.	.	.
COc1ccc(/C=C(/C#N)C(=O)Nc2cccc(C)c2C)cc1C(=O)O	-17	0	-5	-4	-4	.
CN(C)C1=NC(=O)/C(=C\c2ccccc2)S1	10	6.5*	-6	-2	11	3
O=C(NCc1ccccc1)[C@H]1CCCN1C(=O)[C@H]1CCCN1C(=O)N1CCCCC1	.	-1	.	.	.	.
COc1ccc(C2=NS(=O)(=O)N(C)C(C(=O)NC3CCCC3)=C2)cc1	-8	6.1*	6	-2	-8	2
CCc1cc(/C(Cc2cscn2)=N\O)c(O)cc1O	-10	2	2	-5	7	.
CCN(CC)c1ccc(C=Nc2ccc(N(C)C)cc2)c(O)c1	-108	5.9*	-109	-12	10	2
OC(c1ccccc1)(c1ccccc1)C1CCN(CCCOc2cccnc2)CC1	.	-1	.	.	.	.
O=C(N[C@@H](Cc1cccnc1)C(=O)N1CCC[C@H]1C(=O)NCc1ccccc1)c1ccc(Cl)c(Cl)c1	.	-1	.	.	.	.
COc1ccc(/C=N/NC(=O)c2ccn[nH]2)cc1COc1ccc([N+](=O)[O-])c(C)c1	.	2	.	-1	238	.
